# Laboratory results as given in publication PMC4081100, “A DNA-binding-site landscape and regulatory network analysis for NAC transcription factors in Arabidopsis thaliana”.
# Target: GST-NTL6(1-168) (Arabidopsis thaliana, UniProt Q9SCK6 1-168)
# Assay: universal protein binding microarray (PBM); transcription factors of Arabidopsis thaliana; high values mean tight binding
# Conditions: protein: recombinant; tags: GST; chain copies: 2; dsDNA, one strand shown
# Method in brief: (§1)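 Each value is a normalised enrichment score (E-score) describing binding. The GST-tagged proteins, NAC-domain, full-length or DNA-binding-domain, were induced in cells (zinc-finger proteins with zinc acetate added) and purified on glutathione–Sepharose 4B. They were applied at 200 to 500 nM final, in duplicate, to double-stranded custom all-10-mer Agilent 4 × 180K arrays, and gapped and ungapped 8-mers were scored.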
# GST-NTL6(1-168), sequence (Q9SCK6 1-168): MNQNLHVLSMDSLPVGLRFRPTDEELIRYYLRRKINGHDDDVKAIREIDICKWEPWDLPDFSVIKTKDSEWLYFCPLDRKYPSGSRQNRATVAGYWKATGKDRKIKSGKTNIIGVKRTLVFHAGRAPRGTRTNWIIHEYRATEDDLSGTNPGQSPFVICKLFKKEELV
row,Sequence,binding signal [E-score]
1,TGACTGCA,0.0778
2,CGAAGTCA,0.0962
3,GAAGGTCA,0.116
4,AGGTCAAT,0.137
5,GGAAGTCA,0.132
6,AAAGTCTT,0.0508

# Target: T1, GST-ANAC019 NAC domain (Arabidopsis thaliana, UniProt Q9C932 14-162)
# T1 sequence: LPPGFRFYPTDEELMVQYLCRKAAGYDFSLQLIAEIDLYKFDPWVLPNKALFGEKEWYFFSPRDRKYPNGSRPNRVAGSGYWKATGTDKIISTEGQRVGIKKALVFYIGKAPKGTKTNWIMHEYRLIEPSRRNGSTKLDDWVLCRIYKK
# Assay: as above
# Conditions: protein: recombinant; tags: GST; chain copies: 2; dsDNA, one strand shown
# Method in brief: as §1
row,Sequence,binding signal [E-score]
1,CCGTTGAC,0.157
2,CAGTCAGA,0.0745
3,GGTCAAGA,0.09
4,CGTTGACC,0.0797
5,CACGGTCA,0.052
6,GTAGGTCA,0.129
7,GGTGGTCA,0.0992
8,GCGTTGAC,0.0691
9,GGAAGTCA,0.0521
10,GAGTCAAC,0.14
11,GCTGACCA,0.0761
12,AGTCAGAC,0.0719
13,GAAGACCA,0.0558
14,GAAAAGTC,0.139
15,CAGTTGAC,0.135
16,GACCAAGA,0.0567
17,CTGACCAC,0.0574
18,GTGTCAAC,0.0933
19,CCGTCAAC,0.0816
20,TGACCCCA,0.0651

# Target: T2, GST-ANAC055(1-171) (Arabidopsis thaliana, UniProt Q9LDY8 1-171)
# T2 sequence: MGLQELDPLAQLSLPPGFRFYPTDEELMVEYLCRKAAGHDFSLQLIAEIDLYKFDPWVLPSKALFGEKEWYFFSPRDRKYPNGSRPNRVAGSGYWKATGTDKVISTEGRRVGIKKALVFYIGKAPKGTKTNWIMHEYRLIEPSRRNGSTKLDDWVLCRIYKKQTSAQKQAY
# Assay: as above
# Conditions: protein: recombinant; tags: GST; chain copies: 2; dsDNA, one strand shown
# Method in brief: as §1
row,Sequence,binding signal [E-score]
1,TGACTGCA,0.0624
2,AGGTCAAT,0.0969
3,GAATTGAC,0.0993
4,CTCGTCAA,0.0602
5,GACTTGAC,0.11
6,CAGTTGAC,0.0582
7,AAAGTCTT,0.109
8,ACTTGACT,0.0752
9,ATTTGACC,0.079
10,TCGTCAAA,0.0878
11,GTTTGACA,0.0647

# Target: T3, GST-ATAF1 NAC domain (Arabidopsis thaliana, UniProt Q39013 7-158)
# T3 sequence: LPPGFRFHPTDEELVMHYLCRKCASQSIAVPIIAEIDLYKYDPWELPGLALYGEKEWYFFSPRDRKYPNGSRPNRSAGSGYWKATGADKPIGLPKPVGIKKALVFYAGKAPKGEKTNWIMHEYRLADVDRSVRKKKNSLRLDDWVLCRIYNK
# Assay: as above
# Conditions: protein: recombinant; tags: GST; chain copies: 2; dsDNA, one strand shown
# Method in brief: as §1
row,Sequence,binding signal [E-score]
1,GATTTGAC,0.122
2,TGACTGCA,0.0918
3,GTTGACGA,0.0784
4,GAAAGTCA,0.0574
5,AGGTTGAC,0.13
6,GAATTGAC,0.092
7,CTCGTCAA,0.0515
8,GACTTGAC,0.199
9,GAAAAGTC,0.137
10,CAGTTGAC,0.112
11,ACTTGACT,0.186
12,CGTTTGAC,0.0858
13,GCAGTCAA,0.0666
14,TCGTCAAA,0.0946
15,GTTTGACA,0.101
16,AGTCAATG,0.0527

# Target: T4, GST-ANAC092(1-285) full length (Arabidopsis thaliana, UniProt Q9FKA0 1-285)
# T4 sequence: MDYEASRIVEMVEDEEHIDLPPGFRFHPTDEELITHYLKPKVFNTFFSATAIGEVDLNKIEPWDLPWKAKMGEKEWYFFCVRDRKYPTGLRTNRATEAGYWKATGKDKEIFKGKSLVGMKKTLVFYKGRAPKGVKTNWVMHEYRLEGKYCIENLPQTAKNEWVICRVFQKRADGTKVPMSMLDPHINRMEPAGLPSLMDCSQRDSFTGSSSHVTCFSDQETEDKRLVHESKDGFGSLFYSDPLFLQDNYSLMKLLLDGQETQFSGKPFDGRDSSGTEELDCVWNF
# Assay: as above
# Conditions: protein: recombinant; tags: GST; chain copies: 2; dsDNA, one strand shown
# Method in brief: as §1
row,Sequence,binding signal [E-score]
1,CCGTTGAC,0.0578
2,GAAAGTCA,0.0781
3,GGTCAAGA,0.0594
4,GGAAGTCA,0.0837
5,GAATTGAC,0.0675
6,GACTTGAC,0.0614
7,ACTTGACT,0.0808

# Target: T5, GST-NAP(1-166) (Arabidopsis thaliana, UniProt O49255 1-166)
# T5 sequence: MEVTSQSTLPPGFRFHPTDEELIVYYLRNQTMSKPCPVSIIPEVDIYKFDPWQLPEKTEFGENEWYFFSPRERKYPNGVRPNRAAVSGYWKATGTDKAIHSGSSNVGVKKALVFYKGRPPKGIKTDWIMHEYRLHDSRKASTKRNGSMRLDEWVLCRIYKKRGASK
# Assay: as above
# Conditions: protein: recombinant; tags: GST; chain copies: 2; dsDNA, one strand shown
# Method in brief: as §1
row,Sequence,binding signal [E-score]
1,CCGTTGAC,0.126
2,CGTTGACC,0.0594
3,GCGTTGAC,0.116
4,CTCGTCAA,0.0553
5,GAAAAGTC,0.145
6,CAGTTGAC,0.0525
7,GTGTCAAC,0.0561
8,CGTTTGAC,0.0589
9,GCAGTCAA,0.0815

# Target: T6, GST-NST2(1-184) (Arabidopsis thaliana, UniProt Q9M274 1-184)
# T6 sequence: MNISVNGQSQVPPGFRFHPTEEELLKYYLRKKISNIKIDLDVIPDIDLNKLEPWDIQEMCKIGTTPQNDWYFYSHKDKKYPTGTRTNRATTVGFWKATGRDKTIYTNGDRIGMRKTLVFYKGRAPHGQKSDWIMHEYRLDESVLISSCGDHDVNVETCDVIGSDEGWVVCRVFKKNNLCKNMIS
# Assay: as above
# Conditions: protein: recombinant; tags: GST; chain copies: 2; dsDNA, one strand shown
# Method in brief: as §1
row,Sequence,binding signal [E-score]
1,GGTCAAGA,0.08
2,GAATTGAC,0.0714
3,GAAAAGTC,0.0971
4,CAGTTGAC,0.0574
5,ACTTGACT,0.0742
6,CGTTTGAC,0.0861
7,TCGTCAAA,0.0744
8,GTTTGACA,0.0521
9,AGTCAATG,0.0628

# Target: T7, GST-NTL8 NAC domain (Arabidopsis thaliana, UniProt Q9XIN7 14-156)
# T7 sequence: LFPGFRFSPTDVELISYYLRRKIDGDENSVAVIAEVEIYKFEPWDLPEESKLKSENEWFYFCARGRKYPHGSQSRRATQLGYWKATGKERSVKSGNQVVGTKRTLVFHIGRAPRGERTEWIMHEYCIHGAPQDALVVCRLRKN
# Assay: as above
# Conditions: protein: recombinant; tags: GST; chain copies: 2; dsDNA, one strand shown
# Method in brief: as §1
row,Sequence,binding signal [E-score]
1,CGAAGTCA,0.132
2,GAAGGTCA,0.0878
3,CGTTGACC,0.123
4,CACGGTCA,0.063
5,GTAGGTCA,0.0647
6,GGAAGTCA,0.0895
7,GAATTGAC,0.051
8,GACTTGAC,0.0707
9,GAAAAGTC,0.19
10,GCAGTCAA,0.0556

# Target: GST-WRKY1(266-371) (Arabidopsis thaliana, UniProt Q9SI37 266-371)
# Sequence (Q9SI37 266-371): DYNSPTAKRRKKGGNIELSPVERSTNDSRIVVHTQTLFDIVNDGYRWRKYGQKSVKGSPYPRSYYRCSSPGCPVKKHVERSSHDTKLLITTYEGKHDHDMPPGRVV
# Assay: as above
# Conditions: protein: recombinant; tags: GST; dsDNA, one strand shown
# Method in brief: as §1
row,Sequence,binding signal [E-score]
1,GATTTGAC,0.464
2,TGACTGCA,0.413
3,CGAAGTCA,0.42
4,GTTGACGA,0.453
5,CCGTTGAC,0.49
6,CAGTCAGA,0.404
7,GAAGGTCA,0.426
8,GAAAGTCA,0.461
9,GGTCAAGA,0.477
10,AGGTTGAC,0.474
11,CGTTGACC,0.496
12,AGGTCAAT,0.478
13,CACGGTCA,0.44
14,GTAGGTCA,0.416
15,GGTGGTCA,0.43
16,GCGTTGAC,0.488
17,GGAAGTCA,0.429
18,GAGTCAAC,0.487
19,GCTGACCA,0.462
20,GAATTGAC,0.439

row,Sequence,binding signal [E-score]
1,AGTCAGAC,0.442
2,CTCGTCAA,0.424
3,GAAGACCA,0.442
4,GACTTGAC,0.458
5,GAAAAGTC,0.413
6,CAGTTGAC,0.477
7,GACCAAGA,0.403
8,AAAGTCTT,0.429
9,ACTTGACT,0.456
10,CTGACCAC,0.41
11,GTGTCAAC,0.404
12,CGTTTGAC,0.476
13,ATTTGACC,0.481
14,GCAGTCAA,0.478
15,CCGTCAAC,0.451
16,TCGTCAAA,0.432
17,GTTTGACA,0.417
18,AGTCAATG,0.481
19,TGACCCCA,0.428
